Bioassay records from PubChem BioAssay.
Tb PFK block – blocks T. brucei phosphofructokinase. O15648. T. brucei PFK, ADP-Glo luminescence. Potency, µM (top dose mostly 57.5 µM), for the others: at the highest dose activity, negative = inhibition, actives largely listed as inhibitors. 330,000 compounds, 0.17% hits. AID 485367;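 also: potency is read from the fitted curve at half-maximal effect; 0% = uninhibited 1x PFK enzyme wells and -100% = no-enzyme wells; nearly all actives have a fitted effect of over 60% in size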
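Compounds were pin-transferred as a titration series up to 57 uM into substrate buffer (0.5 mM F6P, 0.1 mM ATP, pH 8.0), then 1.25 nM PFK was added and reactions ran 45 min before ADP-Glo detection.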
Pin1 inhibitor – inhibitors of human Pin1 | Q13526 | Pin1 FP peptide displacement, HiFluor488, 10 min | Potency, µM (series often up to 115 µM), inactives show at the highest dose activity, negative = inhibition, most hits filed as inhibitors | 390,000 compounds, 0.009% hits; active = well fitted inhibition curve with a large enough effect in the polarisation, with a control signal flat, not every such curve was filed as active; inconclusive = small, poorly fitted or top-dose-only effect, or effect the other way, or a change in a side signal; inactive = no such curve, though single readings can be large or run the other way; the % refers to the polarisation; also: potency is read from the fitted curve at half-maximal effect
PI5P4K alpha inh – blocks human PI5P4K alpha kinase activity; PI5P4Kalpha enzyme, ADP-Glo luminescence, 60 min; active compounds read low; AID 652105; 330,000 compounds, 1.2% hits; P48426; max response, %; active = max response of -50% or lower; inconclusive = between -30% and -50%; inactive = -30% or higher; also: value at the top dose of about 77 µM
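ADP-Glo luminescence end-point read after a 60 min room-temperature kinase reaction of PI5P4Kalpha plus substrate, initiated with ATP at 5 microM final. Buffer: 0.038 M HEPES pH 7.4, EGTA, 0.1% CHAPS, 5% DMSO.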
Tb PGK inh – T. brucei PGK inhibition; Potency, µM (highest dose often 57.5 µM), for the others: at the highest dose activity change, negative = inhibition, actives largely listed as inhibitors; AID 602233; P07378; 380,000 compounds, 0.043% hits; PGK/GAPDH coupled, Kinase-Glo luminescence, 60 min; also: potency is read from the fitted curve at half-maximal effect; nearly all actives have a fitted effect of over 60% in size
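Luminescent ATP detection (Kinase-Glo Plus) follows a 60-minute room-temperature incubation, with wells lacking PGK as controls. Buffer: 100 mM TEA (pH 7.6), 5 mM MgCl2, 0.01% Tween-20. Coupling enzyme GAPDH (100 nM final) supplies unstable 1,3-BPG in-well.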
PI4K2A inh – inhibitors of human PI4K2A | 420,000 compounds, 0.13% hits | AID 1346378 | purified PI4K2A, ADP-Glo luminescence, 1 h; active compounds read low | activity change, negative = inhibition, % at 76.9 µM | Q9BTU6; in the data active = activity change below about -50%; inconclusive = mostly about -30% to -49%;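 also: -100% = wells without enzyme as full effect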
Target sequence (Q9BTU6 whole entry, looked up): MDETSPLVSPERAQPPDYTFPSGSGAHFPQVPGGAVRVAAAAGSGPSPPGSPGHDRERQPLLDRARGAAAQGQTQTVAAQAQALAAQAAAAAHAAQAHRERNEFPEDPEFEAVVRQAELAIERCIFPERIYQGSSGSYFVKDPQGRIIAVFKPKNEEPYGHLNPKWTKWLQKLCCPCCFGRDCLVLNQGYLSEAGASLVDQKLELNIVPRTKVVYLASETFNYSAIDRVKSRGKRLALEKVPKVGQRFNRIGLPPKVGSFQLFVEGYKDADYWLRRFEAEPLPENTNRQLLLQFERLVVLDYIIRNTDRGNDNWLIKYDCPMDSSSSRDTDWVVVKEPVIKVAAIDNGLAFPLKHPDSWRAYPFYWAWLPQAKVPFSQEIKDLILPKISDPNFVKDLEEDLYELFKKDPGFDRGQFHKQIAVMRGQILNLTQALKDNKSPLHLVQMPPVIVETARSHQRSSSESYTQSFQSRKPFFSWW
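Compounds are screened against recombinant PI4K2A using PI as substrate and ATP, the latter dispensed at 300 microM. Reactions run one hour at ambient temperature before ADP-Glo detection; full inhibition defined by wells lacking enzyme.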
ADP-Glo counter – counter-screen for PI5P4K inhibitors: ADP-Glo detection interference, no enzyme; shares compounds with PI5P4K alpha inh; ADP-Glo detection counter-screen, luciferase luminescence, no enzyme; Potency, µM (titrated, usually from 76.9 µM), without a hit: at the top dose activity change, negative = inhibition, actives largely listed as inhibitors; 1,100 tested, under 10 active
An asterisk follows results filed as active; i = inactive; ? = inconclusive; · = no result shown. The entries come from a sample that favours hits as a whole. Unless noted, calls follow the shape of the dose curve; as a rule, active = well fitted curve in the direction sought with a large enough effect; inconclusive = small, poorly fitted or top-dose-only effect, or another doubt; inactive = no such curve, though single readings can be large; an effect the other way counts as inactive or inconclusive. Unless noted, % is scaled to controls: 0 for no effect and ±100 for the full control effect.

SMILES	Tb PFK block	Pin1 inhibitor	PI5P4K alpha inh	Tb PGK inh	PI4K2A inh	ADP-Glo counter
O=C(Cc1ccccc1)NNC(=O)Nc1ccc(Cl)c(Cl)c1	0.0%	-5.2%	1.1	-4.3%	2.0	·
O=C1NC(=S)S/C1=C\c1cccc([N+](=O)[O-])c1	·	?	-65.4*	-7.9%	-2.0	·
NC(=O)c1ccc(-n2c(CCC(=O)O)ccc2-c2cccs2)cc1	?	-0.3%	-80.2*	0.0%	3.2	2.2%
O=C(COc1ccc(-c2ccccc2)cc1)Nc1cccnc1	-6.2%	0.0%	1.7	-3.6%	8.9	·
CN(CC(=O)Nc1c(Cl)cccc1Cl)C(=O)c1cccc(-n2cccc2)c1	?	?	-78.0*	?	-7.6	0.9%
Cc1cc(C)c(SSc2nnnn2-c2ccccc2)c(C)c1	·	·	-80.4*	4.2%	-25.3	·
CC(/C=N/NC(=O)c1ccc(CN2c3cccc4cccc(c34)S2(=O)=O)cc1)c1ccccc1 (stereo unspecified)	-3.7%	14.0%	?	-2.4%	-3.0	·
CS(=O)(=O)c1ccc2nc(NC(=O)c3ccc(NS(=O)(=O)c4cccc([N+](=O)[O-])c4)cc3)sc2c1	6.0%	13.3%	-56.8*	-9.0%	2.1	-6.7%
CC(C)Cc1c(O)nc(SCC(=O)N2CCCCCC2)[nH]c1=O	2.1%	-1.2%	-50.3*	6.9%	-0.4	0.1%
NC(=O)c1ccsc1NC(=O)COC(=O)c1nc(Cl)ccc1Cl	-2.8%	?	-52.7*	-2.0%	6.4	-3.0%
Cc1ccc(S(=O)(=O)N2CCCCC2CCNC(=O)C(=O)NCc2ccco2)cc1 (stereo unspecified)	16.6%	-3.1%	-9.6	i	-1.4	·
C=CCn1c(SCC(=O)N(C)C)nc2cc(C(=O)O)ccc2c1=O	0.5%	-15.2%	?	i	0.1	·
CCC(C)COC(=O)c1ccc(C(=O)O)cc1 (stereo unspecified)	-0.2%	0.0%	-63.8*	-12.1%	-16.5	-9.6%
CC1=C(C(=O)OCc2ccccc2)C(c2ccc(Cl)cc2)NC(=O)N1CCCCCC(=O)O (stereo unspecified)	-2.6%	-1.8%	-10.1	4.0%	-4.1	·
COc1ccc(NC(C)=O)cc1NC(=O)CSc1nc2ncccc2[nH]1	0.9%	1.0%	-54.7*	8.4%	1.8	2.6%
CCNC1=C(Cl)C(=O)c2ccccc2C1=O	7.4%	-5.4%	-11.0	1.3%	-13.1	·
COc1ccc(S(=O)(=O)Nc2ccc3c(c2)CCC3)cc1	5.1%	4.7%	-67.3*	9.2%	3.9	-4.0%
Cc1ccccc1CN1C(=O)C(C)Sc2ccc(-c3ccco3)cc21 (stereo unspecified)	·	·	-53.6*	·	-5.9	-3.7%
CCn1c(SC)nc2cc(S(=O)(=O)N3CCCCC3)ccc21	-1.0%	15.1%	-0.9	i	-10.1	·
Cc1cc(O)ccc1Nc1cc(-c2cccc(N(C)C)c2)ncn1	·	·	·	·	1.1	-5.7%
N=C1C(c2nc(-c3ccc(Cl)cc3)cs2)=C(O)CN1CCCN1CCOCC1	0.1%	6.1%	0.5	i	2.1	·
O=C(Nc1nc(-c2ccco2)c(-c2ccco2)s1)C1CC(=O)N(c2ccc3c(c2)OCCO3)C1 (stereo unspecified)	?	?	-76.1*	-15.9%	-56.0*	3.0%
O=c1[nH]c(=S)[nH]c2nc[nH]c12	·	10.9%	·	·	·	·
NC(=O)C(CCC(=O)c1ccc(Br)cc1)S(=O)(=O)c1ccccc1 (stereo unspecified)	-0.8%	3.6%	2.9	i	3.6	·
CC1=NN(c2ccccc2)C(=O)/C1=C/C=C/c1ccccc1	-5.2%	5.7%	7.0	i	-2.7	·
Cc1ccc2cc(CCl)c(Cl)nc2c1	-4.9%	0.1%	-79.2*	-0.4%	-2.1	-0.5%
Cc1nc(NC(=O)c2ccccc2)sc1-c1cc(C(=O)N2CCOCC2)nn1Cc1ccccc1	·	·	-54.8*	-16.4%	3.7	-1.6%
